Tests used:
Settings in all cases: concentration: 1 μM, replicates: in singlicate; n = 1
[1] = tested on: BMPR1A
[2] = tested on: BMPR1B
[3] = tested on: BMPR2
[4] = tested on: BMX
[5] = tested on: BRAF
[6] = tested on: T1, BRK
T1 construct: gene PTK6

[7] = tested on: BRSK1
[8] = tested on: BRSK2
[9] = tested on: BTK
[10] = tested on: BUB1
[11] = tested on: CAMK1B
[12] = tested on: CAMK1D
[13] = tested on: CAMK1G
[14] = tested on: CAMK1
[15] = tested on: CAMK2A
[16] = tested on: CAMK2B
[17] = tested on: CAMK2D
[18] = tested on: CAMK2G
[19] = tested on: CAMK4
[20] = tested on: CAMKK1
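Note: KINOMEscan kinase panel screen.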

| SMILES | %Inh [1] [%] | %Inh [2] [%] | %Inh [3] [%] | %Inh [4] [%] | %Inh [5] [%] | %Inh [6] [%] | %Inh [7] [%] | %Inh [8] [%] | %Inh [9] [%] | %Inh [10] [%] | %Inh [11] [%] | %Inh [12] [%] | %Inh [13] [%] | %Inh [14] [%] | %Inh [15] [%] | %Inh [16] [%] | %Inh [17] [%] | %Inh [18] [%] | %Inh [19] [%] | %Inh [20] [%] |
| --- | --- | --- | --- | --- | --- | --- | --- | --- | --- | --- | --- | --- | --- | --- | --- | --- | --- | --- | --- | --- |
| O=C(O)COc1ncnc2cc(-c3ccc4[nH]ncc4c3)sc12 | 19 | 18 | 63 | 0 | 19 | 100 | 5 | 1 | 0 | 25 | 7 | 0 | 31 | 0 | 0 | 0 | 26 | 17 | 7 | 34 |
| COc1ccc(C2=C(Nc3cccc(C(=O)O)c3)C(=O)NC2=O)cc1 [SB-390765] | 13 | 4 | 0 | 17 | 9 | 0 | 0 | 0 | 0 | 0 | 44 | 18 | 0 | 23 | 5 | 0 | 16 | 26 | 0 | 0 |
| COc1ccc(CNC(=O)NC2CCN(c3ccnc(Nc4cc(OC)c(OC)c(OC)c4)n3)C2)cc1 (centres unmarked) [GSK1379748] | 1 | 0 | 0 | 21 | 0 | 3 | 0 | 0 | 32 | 32 | 2 | 15 | 8 | 28 | 0 | 0 | 16 | 17 | 0 | 8 |
| COc1cc2ncn(-c3cc(OCC4CCCO4)c(C(N)=O)s3)c2cc1OC (centres unmarked) [GSK204607] | 0 | 0 | 24 | 19 | 0 | 18 | 15 | 7 | 0 | 32 | 0 | 13 | 0 | 6 | 0 | 0 | 0 | 0 | 0 | 0 |
| Cc1csc(-c2nc(Nc3ccncc3)c3ccccc3n2)n1 [GW869640] | 6 | 42 | 36 | 14 | 10 | 8 | 0 | 15 | 0 | 72 | 9 | 0 | 14 | 5 | 10 | 2 | 17 | 25 | 0 | 26 |
| Cc1nnc(-c2ccc3occ(-c4ccc(S(C)=O)cc4)c3c2)[nH]1 (centres unmarked) | 11 | 37 | 26 | 0 | 2 | 0 | 38 | 0 | 0 | 26 | 1 | 15 | 23 | 9 | 4 | 12 | 10 | 12 | 0 | 14 |
| CCn1c(-c2cccnc2O)nc2cnccc21 [SB-736715] | 0 | 0 | 0 | 0 | 0 | 0 | 0 | 0 | 0 | 6 | 30 | 0 | 0 | 0 | 0 | 0 | 0 | 0 | 0 | 2 |
| Cc1c(O)cccc1Nc1ccnc2ccc(C(F)(F)F)cc12.Cl [GW466413] | 0 | 44 | 0 | 0 | 69 | 86 | 0 | 0 | 0 | 29 | 2 | 7 | 0 | 1 | 0 | 0 | 0 | 0 | 0 | 12 |
| CCn1c(-c2ccccn2)nc2cnccc21 [SB-736398] | 0 | 0 | 21 | 77 | 11 | 14 | 100 | 0 | 7 | 40 | 34 | 0 | 0 | 0 | 0 | 0 | 0 | 0 | 0 | 0 |
| COc1ccc2nc(-c3cccc(C)n3)nc(Nc3ccncc3)c2c1 [GSK204919] | 0 | 0 | 0 | 27 | 0 | 8 | 4 | 0 | 0 | 38 | 0 | 2 | 0 | 5 | 0 | 0 | 0 | 3 | 0 | 0 |
